Assays:
Assay in all cases: DAPPL (digital affinity profiling via proximity ligation, sequencing); 10 mM Tris-HCl pH 7.5, 50 mM NaCl, 1 mM DTT, 4% glycerol, room temperature, 30 min; GST-TFs on glutathione beads, 16-mer random dsDNA library, 0.1% formaldehyde crosslink after washing; high values mean tight binding
FLI1 = target: T1, FLI1 (Homo sapiens, UniProt Q01543 1-452); conditions: protein: recombinant; tags: N-terminal GST; dsDNA, one strand shown
T1 sequence: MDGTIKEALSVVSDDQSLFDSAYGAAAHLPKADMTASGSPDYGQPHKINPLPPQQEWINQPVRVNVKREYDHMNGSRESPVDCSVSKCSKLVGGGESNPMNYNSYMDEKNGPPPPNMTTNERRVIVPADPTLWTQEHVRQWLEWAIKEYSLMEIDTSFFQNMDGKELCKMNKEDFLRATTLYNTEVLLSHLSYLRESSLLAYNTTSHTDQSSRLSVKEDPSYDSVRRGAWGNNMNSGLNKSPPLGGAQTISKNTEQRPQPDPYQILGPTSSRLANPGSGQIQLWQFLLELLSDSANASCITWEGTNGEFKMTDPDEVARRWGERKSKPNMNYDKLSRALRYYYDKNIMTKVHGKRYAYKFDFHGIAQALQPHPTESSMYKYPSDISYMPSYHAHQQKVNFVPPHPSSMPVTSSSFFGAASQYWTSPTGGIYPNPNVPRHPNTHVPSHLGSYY
Outline: (§1)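 A tag-only sample was pooled with DNA-barcoded human transcription factors that had been expressed in yeast as GST fusions and captured on glutathione beads. The pools were incubated for 30 min at room temperature with 200 nmole of a random double-stranded 16-mer DNA library in Tris/NaCl/DTT/glycerol buffer, then washed, crosslinked with 0.1% formaldehyde, proximity-ligated (BsaI/T4 ligase, 1 h, 37 °C), PCR-amplified and sequenced on an Illumina NextSeq500. Binding signal is each hexamer's read frequency for a factor divided by its frequency for the tag-only sample.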

ELK1 = target: T2, ELK1 (Homo sapiens, UniProt P19419 1-428); conditions: protein: recombinant; tags: N-terminal GST; dsDNA, one strand shown
T2 sequence: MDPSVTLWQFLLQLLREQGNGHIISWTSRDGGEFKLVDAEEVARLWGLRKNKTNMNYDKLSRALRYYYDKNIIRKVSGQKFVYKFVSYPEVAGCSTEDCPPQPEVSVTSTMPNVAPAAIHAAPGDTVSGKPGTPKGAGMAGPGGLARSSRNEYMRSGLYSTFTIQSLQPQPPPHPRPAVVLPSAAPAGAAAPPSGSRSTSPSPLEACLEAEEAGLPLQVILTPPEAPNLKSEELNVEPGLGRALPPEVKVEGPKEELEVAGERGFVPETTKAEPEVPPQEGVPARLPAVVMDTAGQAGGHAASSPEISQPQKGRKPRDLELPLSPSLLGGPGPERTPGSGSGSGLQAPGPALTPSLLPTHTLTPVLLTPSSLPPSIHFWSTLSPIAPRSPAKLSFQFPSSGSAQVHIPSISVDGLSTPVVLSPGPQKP
Outline: as §1

ERG = target: T3, ERG (Homo sapiens, UniProt P11308 1-479); conditions: protein: recombinant; tags: N-terminal GST; dsDNA, one strand shown
T3 sequence: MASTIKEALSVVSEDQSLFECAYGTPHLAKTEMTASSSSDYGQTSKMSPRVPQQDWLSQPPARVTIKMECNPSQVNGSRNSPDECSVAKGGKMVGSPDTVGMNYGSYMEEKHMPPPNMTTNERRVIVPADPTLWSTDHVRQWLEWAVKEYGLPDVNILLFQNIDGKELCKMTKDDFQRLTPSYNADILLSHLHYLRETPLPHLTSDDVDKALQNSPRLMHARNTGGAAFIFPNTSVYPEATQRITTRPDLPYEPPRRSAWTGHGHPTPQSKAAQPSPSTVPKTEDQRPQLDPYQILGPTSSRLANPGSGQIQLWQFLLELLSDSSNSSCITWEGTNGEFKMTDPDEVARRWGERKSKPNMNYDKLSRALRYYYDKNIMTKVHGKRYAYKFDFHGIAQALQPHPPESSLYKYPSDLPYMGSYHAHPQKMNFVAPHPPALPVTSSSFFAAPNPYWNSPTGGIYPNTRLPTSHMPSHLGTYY
Outline: as §1

EHF = target: T4, EHF (Homo sapiens, UniProt Q9NZC4 1-300); conditions: protein: recombinant; tags: N-terminal GST; dsDNA, one strand shown
T4 sequence: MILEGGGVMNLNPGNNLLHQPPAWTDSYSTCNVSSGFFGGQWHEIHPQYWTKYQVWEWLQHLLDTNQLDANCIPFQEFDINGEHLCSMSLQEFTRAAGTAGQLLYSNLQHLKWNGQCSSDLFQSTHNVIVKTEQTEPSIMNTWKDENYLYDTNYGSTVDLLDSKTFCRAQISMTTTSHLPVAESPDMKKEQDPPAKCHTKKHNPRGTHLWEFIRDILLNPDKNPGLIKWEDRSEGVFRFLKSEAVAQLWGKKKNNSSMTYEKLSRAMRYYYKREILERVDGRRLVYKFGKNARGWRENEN
Outline: as §1

SPI1 = SPI1 (Homo sapiens, UniProt P17947 1-270); conditions: protein: recombinant; tags: N-terminal GST; dsDNA, one strand shown
Outline: as §1

SPIB = SPIB (Homo sapiens, UniProt Q01892 1-262); conditions: protein: recombinant; tags: N-terminal GST; dsDNA, one strand shown
Outline: as §1

ELK3 = target: T5, ELK3 (Homo sapiens, UniProt P41970 1-407); conditions: protein: recombinant; tags: N-terminal GST; dsDNA, one strand shown
T5 sequence: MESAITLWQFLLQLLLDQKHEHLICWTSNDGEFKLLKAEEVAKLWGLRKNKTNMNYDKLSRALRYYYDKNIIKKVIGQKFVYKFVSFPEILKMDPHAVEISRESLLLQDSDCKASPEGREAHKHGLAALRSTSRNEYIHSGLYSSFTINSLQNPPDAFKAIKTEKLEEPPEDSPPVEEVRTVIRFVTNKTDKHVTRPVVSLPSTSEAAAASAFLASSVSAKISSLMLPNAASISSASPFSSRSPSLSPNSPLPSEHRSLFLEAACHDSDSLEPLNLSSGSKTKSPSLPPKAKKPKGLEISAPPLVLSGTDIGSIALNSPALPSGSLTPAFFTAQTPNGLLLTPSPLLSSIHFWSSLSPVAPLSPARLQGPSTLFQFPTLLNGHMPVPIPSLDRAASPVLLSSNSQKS
Outline: as §1

FEV = target: T6, FEV (Homo sapiens, UniProt Q99581 1-238); conditions: protein: recombinant; tags: N-terminal GST; dsDNA, one strand shown
T6 sequence: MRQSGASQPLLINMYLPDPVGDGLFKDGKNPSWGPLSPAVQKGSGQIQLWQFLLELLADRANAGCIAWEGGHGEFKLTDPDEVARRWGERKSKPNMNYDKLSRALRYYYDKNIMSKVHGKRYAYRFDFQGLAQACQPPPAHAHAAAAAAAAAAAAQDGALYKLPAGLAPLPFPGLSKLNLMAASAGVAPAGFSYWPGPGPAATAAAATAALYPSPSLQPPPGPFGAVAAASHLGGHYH
Outline: as §1

ETV5 = ETV5 (Homo sapiens, UniProt P41161 1-510); conditions: protein: recombinant; tags: N-terminal GST; dsDNA, one strand shown
Outline: as §1

HSF1 = HSF1 (Homo sapiens, UniProt Q00613 1-529); conditions: protein: recombinant; tags: N-terminal GST; chain copies: 3; dsDNA, one strand shown
Outline: as §1

SPIC = target: T7, SPIC (Homo sapiens, UniProt Q8N5J4 1-248); conditions: protein: recombinant; tags: N-terminal GST; dsDNA, one strand shown
T7 sequence: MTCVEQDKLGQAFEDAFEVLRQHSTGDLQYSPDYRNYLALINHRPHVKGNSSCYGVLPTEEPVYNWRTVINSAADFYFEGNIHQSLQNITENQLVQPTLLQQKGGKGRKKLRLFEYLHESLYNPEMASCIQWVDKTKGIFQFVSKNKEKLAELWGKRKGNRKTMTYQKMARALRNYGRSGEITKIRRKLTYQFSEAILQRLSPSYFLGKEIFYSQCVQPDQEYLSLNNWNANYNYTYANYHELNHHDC
Outline: as §1

ELF4 = ELF4 (Homo sapiens, UniProt Q99607 1-663); conditions: protein: recombinant; tags: N-terminal GST; dsDNA, one strand shown
Outline: as §1

ELF3 = target: T8, ELF3 (Homo sapiens, UniProt P78545 1-371); conditions: protein: recombinant; tags: N-terminal GST; dsDNA, one strand shown
T8 sequence: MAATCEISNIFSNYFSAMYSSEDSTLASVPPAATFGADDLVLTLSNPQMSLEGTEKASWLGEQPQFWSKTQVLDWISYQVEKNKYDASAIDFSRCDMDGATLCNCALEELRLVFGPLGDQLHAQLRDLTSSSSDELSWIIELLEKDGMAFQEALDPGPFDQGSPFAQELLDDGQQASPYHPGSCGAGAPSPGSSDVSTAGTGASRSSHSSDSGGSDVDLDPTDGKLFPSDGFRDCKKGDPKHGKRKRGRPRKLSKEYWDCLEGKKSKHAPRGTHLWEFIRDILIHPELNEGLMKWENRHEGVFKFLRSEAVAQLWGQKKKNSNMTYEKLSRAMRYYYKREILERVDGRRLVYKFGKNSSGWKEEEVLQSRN
Outline: as §1

CRX = CRX (Homo sapiens, UniProt O43186 1-299); conditions: protein: recombinant; tags: N-terminal GST; dsDNA, one strand shown
Outline: as §1

ETV1 = ETV1 (Homo sapiens, UniProt P50549 1-477); conditions: protein: recombinant; tags: N-terminal GST; dsDNA, one strand shown
Outline: as §1

ETV5, sequence (P41161 whole entry): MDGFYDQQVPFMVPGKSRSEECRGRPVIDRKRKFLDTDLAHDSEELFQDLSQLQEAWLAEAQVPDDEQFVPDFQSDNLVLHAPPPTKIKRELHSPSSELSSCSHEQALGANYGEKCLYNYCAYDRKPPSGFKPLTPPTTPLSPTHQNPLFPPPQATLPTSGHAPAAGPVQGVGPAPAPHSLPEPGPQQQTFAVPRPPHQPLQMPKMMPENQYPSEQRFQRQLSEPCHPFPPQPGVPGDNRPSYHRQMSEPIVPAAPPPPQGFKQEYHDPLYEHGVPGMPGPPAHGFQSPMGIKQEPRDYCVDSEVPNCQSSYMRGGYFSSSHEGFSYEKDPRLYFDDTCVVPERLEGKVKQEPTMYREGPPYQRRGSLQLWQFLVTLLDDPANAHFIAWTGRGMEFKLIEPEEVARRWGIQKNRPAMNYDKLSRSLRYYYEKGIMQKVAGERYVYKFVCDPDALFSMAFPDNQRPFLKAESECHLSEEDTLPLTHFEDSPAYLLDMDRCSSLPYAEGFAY
ETV1, sequence (P50549 whole entry): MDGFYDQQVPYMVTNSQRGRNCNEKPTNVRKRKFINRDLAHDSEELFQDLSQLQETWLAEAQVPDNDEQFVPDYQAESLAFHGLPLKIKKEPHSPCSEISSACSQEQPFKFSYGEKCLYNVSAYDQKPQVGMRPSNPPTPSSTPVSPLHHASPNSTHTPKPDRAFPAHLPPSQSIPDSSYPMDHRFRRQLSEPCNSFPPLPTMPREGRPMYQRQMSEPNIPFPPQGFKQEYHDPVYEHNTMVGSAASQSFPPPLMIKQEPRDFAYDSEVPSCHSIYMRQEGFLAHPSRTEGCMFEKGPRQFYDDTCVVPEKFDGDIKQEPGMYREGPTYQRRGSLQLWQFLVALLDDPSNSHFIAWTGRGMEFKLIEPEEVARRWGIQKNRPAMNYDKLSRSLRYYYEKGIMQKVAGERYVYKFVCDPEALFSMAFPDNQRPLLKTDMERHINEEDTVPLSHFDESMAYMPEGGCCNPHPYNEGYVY
CRX, sequence (O43186 whole entry): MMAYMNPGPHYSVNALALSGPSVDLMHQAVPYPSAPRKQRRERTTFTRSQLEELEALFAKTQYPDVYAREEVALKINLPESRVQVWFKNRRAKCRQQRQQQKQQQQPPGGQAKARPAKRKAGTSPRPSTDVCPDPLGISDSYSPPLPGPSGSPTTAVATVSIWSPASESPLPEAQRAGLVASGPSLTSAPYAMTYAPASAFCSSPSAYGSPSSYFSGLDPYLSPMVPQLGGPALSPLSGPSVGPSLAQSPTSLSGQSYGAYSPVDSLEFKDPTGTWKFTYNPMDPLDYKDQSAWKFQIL
ELF4, sequence (Q99607 whole entry): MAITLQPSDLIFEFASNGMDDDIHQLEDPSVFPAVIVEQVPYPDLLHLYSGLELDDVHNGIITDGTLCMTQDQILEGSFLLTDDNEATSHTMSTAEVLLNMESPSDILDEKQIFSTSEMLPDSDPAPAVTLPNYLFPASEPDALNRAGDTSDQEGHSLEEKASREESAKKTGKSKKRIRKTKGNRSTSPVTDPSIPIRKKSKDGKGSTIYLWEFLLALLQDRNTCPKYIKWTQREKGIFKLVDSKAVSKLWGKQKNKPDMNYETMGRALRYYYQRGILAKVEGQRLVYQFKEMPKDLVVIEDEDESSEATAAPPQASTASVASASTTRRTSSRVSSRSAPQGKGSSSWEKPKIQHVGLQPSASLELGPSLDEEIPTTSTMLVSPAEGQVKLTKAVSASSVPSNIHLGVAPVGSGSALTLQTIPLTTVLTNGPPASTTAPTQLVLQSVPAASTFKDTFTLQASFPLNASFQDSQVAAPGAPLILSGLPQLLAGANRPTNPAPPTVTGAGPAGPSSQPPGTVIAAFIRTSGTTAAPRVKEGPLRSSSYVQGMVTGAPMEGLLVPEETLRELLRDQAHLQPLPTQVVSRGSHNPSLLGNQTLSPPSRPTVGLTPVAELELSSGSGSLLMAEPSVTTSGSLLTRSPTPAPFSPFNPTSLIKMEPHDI
HSF1, sequence (Q00613 whole entry): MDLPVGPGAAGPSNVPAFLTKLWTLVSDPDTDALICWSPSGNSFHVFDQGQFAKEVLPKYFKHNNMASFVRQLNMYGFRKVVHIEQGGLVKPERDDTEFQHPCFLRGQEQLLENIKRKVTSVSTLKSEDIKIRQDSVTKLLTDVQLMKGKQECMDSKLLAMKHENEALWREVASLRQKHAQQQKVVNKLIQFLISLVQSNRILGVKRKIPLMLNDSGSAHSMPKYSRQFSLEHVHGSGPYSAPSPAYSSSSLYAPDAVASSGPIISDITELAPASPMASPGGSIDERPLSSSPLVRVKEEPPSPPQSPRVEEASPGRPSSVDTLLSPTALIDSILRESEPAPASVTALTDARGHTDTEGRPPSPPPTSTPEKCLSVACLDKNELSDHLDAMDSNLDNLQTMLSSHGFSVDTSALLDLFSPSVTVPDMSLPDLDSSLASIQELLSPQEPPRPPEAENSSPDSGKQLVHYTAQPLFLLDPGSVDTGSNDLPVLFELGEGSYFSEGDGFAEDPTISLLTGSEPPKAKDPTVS
SPIB, sequence (Q01892 whole entry): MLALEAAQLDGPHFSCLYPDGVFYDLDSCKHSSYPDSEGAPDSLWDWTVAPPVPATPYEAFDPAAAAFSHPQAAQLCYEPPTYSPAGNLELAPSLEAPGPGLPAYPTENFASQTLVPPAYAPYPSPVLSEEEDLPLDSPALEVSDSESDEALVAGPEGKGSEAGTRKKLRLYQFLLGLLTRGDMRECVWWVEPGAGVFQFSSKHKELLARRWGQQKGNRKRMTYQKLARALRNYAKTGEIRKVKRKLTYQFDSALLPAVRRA

Which results are given for AAATCG?
binding signal (FLI1): 1.03 fold enrichment (6-mer frequency, TF over GST control); binding signal (ELK1): 1.01 fold enrichment (6-mer frequency, TF over GST control); binding signal (ERG): 1.06 fold enrichment (6-mer frequency, TF over GST control); binding signal (EHF): 1.03 fold enrichment (6-mer frequency, TF over GST control); binding signal (SPI1): 1.01 fold enrichment (6-mer frequency, TF over GST control); binding signal (SPIB): 1.04 fold enrichment (6-mer frequency, TF over GST control); binding signal (ELK3): 1.04 fold enrichment (6-mer frequency, TF over GST control); binding signal (FEV): 1 fold enrichment (6-mer frequency, TF over GST control); binding signal (ETV5): 1.04 fold enrichment (6-mer frequency, TF over GST control); binding signal (HSF1): 1.18 fold enrichment (6-mer frequency, TF over GST control); binding signal (SPIC): 1 fold enrichment (6-mer frequency, TF over GST control); binding signal (ELF4): 1.11 fold enrichment (6-mer frequency, TF over GST control); binding signal (ELF3): 1.03 fold enrichment (6-mer frequency, TF over GST control); binding signal (CRX): 1.26 fold enrichment (6-mer frequency, TF over GST control); binding signal (ETV1): 1.05 fold enrichment (6-mer frequency, TF over GST control)
